Screening results as filed in PubChem.
Sampled rows, rich in hits. Any-hit rate of the full collection: about 4.3%.
NadD inh = blocks S. aureus nicotinate mononucleotide adenylyltransferase | 0.78% of 360,000 active | purified NadD enzyme, colorimetric absorbance read-out | inhibition, % at 20 µM; in the data active = inhibition above about 26%
rCAG binder = binds r(CAG) RNA repeats; r(CAG) RNA repeat, TO-PRO-1 dye displacement fluorescence; inhibition, % at 3 µM; 1.3% of 370,000 active; AID 651821;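 active = inhibition above the plate cutoff, the mean of all test compounds on that plate plus 3 SD, cut at about 35% in these data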;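 also: 0% = DMSO alone and 100% = 100 µM mitoxantrone as full dye displacement; higher means more dye released from RNA so lower well fluorescence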
GRIN3A LBD mod = NR3A (human) ligand-binding domain modulation. 2.5% of 340,000 active. Tm shift relative to glycine control, % at 25 µM. NR3A LBD differential scanning fluorimetry, Tm shift; 0% = protein alone, 100% = glycine-bound protein;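 active = melting temperature shift of at least 10% of the positive control shift, at one fixed dose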
FAS TE block = FAS thioesterase (human) inhibition; P49327; recombinant FAS-TE, OMFH fluorogenic substrate, fluorescence endpoint; inhibition, % at 15 µM; 0.67% of 360,000 active; AID 602261;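 active = compounds whose normalised, plate-corrected inhibition of enzyme fluorescence in the single-dose primary screen is 50% or more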;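 also: 0% = DMSO with enzyme and 100% = substrate without enzyme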
Target sequence (P49327 whole entry, looked up): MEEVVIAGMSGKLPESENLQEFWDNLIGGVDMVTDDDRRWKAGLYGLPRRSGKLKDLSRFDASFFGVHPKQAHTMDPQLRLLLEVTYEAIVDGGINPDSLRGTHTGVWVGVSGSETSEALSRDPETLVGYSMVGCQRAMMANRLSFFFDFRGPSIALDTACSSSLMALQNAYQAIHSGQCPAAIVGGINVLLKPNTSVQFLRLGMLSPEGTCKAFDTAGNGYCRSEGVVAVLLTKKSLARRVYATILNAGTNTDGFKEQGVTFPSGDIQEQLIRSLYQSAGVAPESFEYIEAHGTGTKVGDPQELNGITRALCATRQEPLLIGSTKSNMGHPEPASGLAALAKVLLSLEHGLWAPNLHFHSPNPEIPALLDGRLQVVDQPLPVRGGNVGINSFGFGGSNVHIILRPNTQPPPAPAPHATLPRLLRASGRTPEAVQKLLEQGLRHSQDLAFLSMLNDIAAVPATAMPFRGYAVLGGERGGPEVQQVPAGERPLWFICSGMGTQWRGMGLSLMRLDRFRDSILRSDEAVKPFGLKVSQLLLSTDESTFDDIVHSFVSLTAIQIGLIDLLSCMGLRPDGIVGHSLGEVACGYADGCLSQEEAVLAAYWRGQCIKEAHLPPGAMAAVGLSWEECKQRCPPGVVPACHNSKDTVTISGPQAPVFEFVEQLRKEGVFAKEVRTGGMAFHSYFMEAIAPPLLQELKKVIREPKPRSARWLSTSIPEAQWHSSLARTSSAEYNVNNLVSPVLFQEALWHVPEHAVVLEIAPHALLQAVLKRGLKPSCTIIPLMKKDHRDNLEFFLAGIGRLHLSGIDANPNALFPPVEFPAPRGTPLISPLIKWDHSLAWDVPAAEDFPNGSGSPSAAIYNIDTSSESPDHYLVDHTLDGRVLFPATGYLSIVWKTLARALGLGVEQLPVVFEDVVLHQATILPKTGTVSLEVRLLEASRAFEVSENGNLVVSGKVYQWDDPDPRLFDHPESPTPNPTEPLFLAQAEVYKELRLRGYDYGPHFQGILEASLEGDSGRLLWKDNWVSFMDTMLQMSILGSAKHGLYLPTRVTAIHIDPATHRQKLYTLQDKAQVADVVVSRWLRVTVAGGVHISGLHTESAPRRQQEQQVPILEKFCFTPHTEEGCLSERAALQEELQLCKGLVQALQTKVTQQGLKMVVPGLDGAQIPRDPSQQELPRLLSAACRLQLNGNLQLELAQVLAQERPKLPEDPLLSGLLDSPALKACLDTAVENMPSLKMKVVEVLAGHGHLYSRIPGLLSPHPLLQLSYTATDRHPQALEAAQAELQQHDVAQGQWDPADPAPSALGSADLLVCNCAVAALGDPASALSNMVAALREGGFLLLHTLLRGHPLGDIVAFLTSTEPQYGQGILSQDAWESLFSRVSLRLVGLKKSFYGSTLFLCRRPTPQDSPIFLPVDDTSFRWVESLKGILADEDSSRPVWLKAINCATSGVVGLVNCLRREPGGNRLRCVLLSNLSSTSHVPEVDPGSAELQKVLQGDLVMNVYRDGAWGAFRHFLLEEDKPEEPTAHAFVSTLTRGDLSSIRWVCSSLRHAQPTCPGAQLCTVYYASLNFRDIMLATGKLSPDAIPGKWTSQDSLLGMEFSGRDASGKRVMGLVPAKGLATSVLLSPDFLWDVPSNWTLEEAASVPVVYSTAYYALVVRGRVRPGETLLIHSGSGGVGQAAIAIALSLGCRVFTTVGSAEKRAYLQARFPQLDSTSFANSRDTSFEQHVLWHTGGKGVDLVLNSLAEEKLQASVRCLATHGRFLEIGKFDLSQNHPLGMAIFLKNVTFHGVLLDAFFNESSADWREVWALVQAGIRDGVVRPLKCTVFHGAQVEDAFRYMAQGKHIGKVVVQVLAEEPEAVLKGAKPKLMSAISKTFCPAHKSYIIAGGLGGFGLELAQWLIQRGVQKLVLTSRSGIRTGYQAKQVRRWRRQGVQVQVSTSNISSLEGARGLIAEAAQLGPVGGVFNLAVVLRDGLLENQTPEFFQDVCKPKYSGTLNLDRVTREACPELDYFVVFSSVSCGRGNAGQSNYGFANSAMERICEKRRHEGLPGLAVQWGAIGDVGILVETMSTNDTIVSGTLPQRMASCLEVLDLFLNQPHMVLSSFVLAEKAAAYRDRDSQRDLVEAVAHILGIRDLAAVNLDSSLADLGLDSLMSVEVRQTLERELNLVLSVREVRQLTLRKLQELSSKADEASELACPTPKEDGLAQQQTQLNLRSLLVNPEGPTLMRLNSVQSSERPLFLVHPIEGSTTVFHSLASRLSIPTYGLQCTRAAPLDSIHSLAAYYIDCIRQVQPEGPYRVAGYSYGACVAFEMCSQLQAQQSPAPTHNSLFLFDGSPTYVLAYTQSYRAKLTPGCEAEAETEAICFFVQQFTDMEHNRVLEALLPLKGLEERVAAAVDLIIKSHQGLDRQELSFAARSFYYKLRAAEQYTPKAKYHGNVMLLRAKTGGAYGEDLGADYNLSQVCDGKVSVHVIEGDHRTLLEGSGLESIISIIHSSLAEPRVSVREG
rCAG bind conf = r(CAG) RNA repeat binding, confirmation; AID 652065; shares compounds with rCAG binder; inhibition, % at 3 µM; TO-PRO-1 dye displacement fluorescence; 70% of 4,300 active;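 active = inhibition above a per-plate cutoff, the mean inhibition of sample wells plus 3 SD, cut at about 35% in these data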;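 also: loss of TO-PRO-1 fluorescence as compound displaces dye from 1x1 AA loop RNA; 0% = DMSO only wells and 100% = 100 µM mitoxantrone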
DNA CAG counter = DNA CAG dye complex inhibition counter-screen; shares compounds with rCAG binder; AID 652068; inhibition, % at 3 µM; d(CAG) DNA oligo TO-PRO-1 dye displacement, fluorescence; 94% of 4,300 active;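 active = inhibition above its plate's cutoff, the mean test-well inhibition plus 3 SD, cut at about 4.8% in these data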;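 also: 0% = DNA dye mix with DMSO and 100% = 100 µM mitoxantrone; hits displace the dye from DNA and so lower well fluorescence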
dCAG dye DR = DNA CAG dye complex inhibition, dose response counter-screen; shares compounds with rCAG binder; DNA CAG/GTC duplex TO-PRO-1 dye displacement fluorescence; IC50, µM; 20% of 250 active; in the data active = IC50 below about 10 µM
An asterisk follows results filed as active.

What do the screens show for `COc1ccc(C(=O)Nc2cccc(NC(=O)c3cccs3)c2)cc1`?
NadD inh: -4.2; rCAG binder: 1.8; GRIN3A LBD mod: 8.0; FAS TE block: 9.6

How did COc1nc(OC)nc(N2CCC(C(=O)N(C)Cc3ccccc3F)CC2)n1 do in these assays?
rCAG binder: -1.9

Results for CCNC(=O)O[C@@H]1C=C[C@@H](C#Cc2ccc(C(C)(C)C)cc2)O[C@@H]1COC(C)=O ?
rCAG binder: 3.3

What do the screens show for `O=[N+]([O-])c1cc(/C=N\Nc2nc(-c3ccccc3)cs2)ccc1O`?
NadD inh: 28.3; rCAG binder: 65.6*; GRIN3A LBD mod: 8.4; FAS TE block: 17.9; rCAG bind conf: 53.8*; DNA CAG counter: 22.9*

Results for COC(=O)c1cc(-c2cccc(C(F)(F)F)c2)c(=O)n2c1CCC2 ?
rCAG binder: 0.4

Results for Cc1ccc(Cc2c(-c3ccc(Br)cc3)nc3ccc(Cl)cn23)cc1 ?
NadD inh: 16.7; rCAG binder: 41.2*; FAS TE block: 15.7; rCAG bind conf: 12.0; DNA CAG counter: 10.1*

How did Cn1c(SCC(=O)Nc2ccccc2)nc(O)cc1=O do in these assays?
NadD inh: 2.4; rCAG binder: 37.2*; GRIN3A LBD mod: 0.3; FAS TE block: -6.9; rCAG bind conf: 6.7; DNA CAG counter: 5.0*

What do the screens show for `Cc1ccc(-c2cc(C(=O)NN=Cc3ccccc3OCC(=O)O)[nH]n2)cc1`?
rCAG binder: 24.2

How did CCCCCCCCN1C(=O)[C@@H](CC(=O)NCCc2ccccc2OC)C[C@@]2(C(=O)OC)C1=C[C@H](C1CCCC1)O[C@@H]2C do in these assays?
rCAG binder: 0.6

Results for COC(=O)[C@]12C[C@H](CC(=O)N3CCN(C(=O)c4ccco4)CC3)C(=O)N(Cc3ccc(Cl)cc3Cl)C1=C[C@H](C(C)C)O[C@@H]2C1CC1 ?
rCAG binder: 10.7

How did O=C(O)COc1ccc(NC(=O)c2ccc3c(c2)C(=O)N(Cc2ccccc2)C3=O)cc1 do in these assays?
NadD inh: -3.8; rCAG binder: 47.0*; GRIN3A LBD mod: 10.3*; FAS TE block: -18.0; rCAG bind conf: 27.9; DNA CAG counter: 6.2*

How did CCCCNC(=O)c1onc(CSc2ccc(C(C)C)cc2)c1C(=O)O do in these assays?
NadD inh: -1.4; rCAG binder: 51.4*; GRIN3A LBD mod: -19.0; FAS TE block: -5.3; rCAG bind conf: 47.5*; DNA CAG counter: 11.4*

What do the screens show for `COc1ccc(C(=O)CSc2nnc(-c3cccnc3)n2-c2ccccc2)cc1`?
rCAG binder: 1.7

How did O=C(Nc1ccc(Br)c2ccccc12)c1ccc2ccccc2c1O do in these assays?
NadD inh: 22.0; rCAG binder: 77.3*; GRIN3A LBD mod: 19.5*; FAS TE block: 34.8; rCAG bind conf: 78.2*; DNA CAG counter: 40.0*

Results for COc1ccc(NC(=O)CSc2nc(O)cc(=O)n2C)cc1 ?
NadD inh: -5.3; rCAG binder: 33.0; GRIN3A LBD mod: -0.7; FAS TE block: -5.3

Results for COc1ccccc1C1C(C(C)=O)=C(C)N=c2s/c(=C\c3cc(OC)c(OC)c(OC)c3)c(=O)n21 (configuration not stated) ?
NadD inh: -3.5; rCAG binder: 2.2; GRIN3A LBD mod: -1.1; FAS TE block: 13.0

Results for C#CCN(C[C@H]1[C@H](OC(=O)Nc2c(C)noc2C)[C@H](OC(=O)Nc2c(C)noc2C)CN(C(=O)OC(C)C)N1C(=O)OC(C)C)S(=O)(=O)c1ccc(C)cc1 ?
rCAG binder: 6.5

How did O=C(Nc1ccc(C(=O)O)cc1)/C(=C\C=C\c1ccccc1)NC(=O)c1ccc(Br)cc1 do in these assays?
NadD inh: 20.7; rCAG binder: 72.0*; GRIN3A LBD mod: -24.7; FAS TE block: 24.1; rCAG bind conf: 65.8*; DNA CAG counter: 31.6*

What do the screens show for `CN(C)S(=O)(=O)c1cc(C(=O)O)c(NC2CCCCC2)cc1Cl`?
NadD inh: -1.7; rCAG binder: 44.9*; GRIN3A LBD mod: 5.1; FAS TE block: -9.1; rCAG bind conf: 30.8; DNA CAG counter: 6.2*

Results for CN1C(=O)c2cc(NC(=O)c3ccccc3)ccc2OC[C@H]2O[C@@H](CC(=O)NCC3CC3)CC[C@@H]21 ?
rCAG binder: 3.1

How did COc1ccc(S[C@]2(C(=O)N3CCN(C(C)=O)CC3)CC(=O)N(C(=O)C3CC3)[C@@H]2c2ccc(OC)cc2)cc1 do in these assays?
rCAG binder: 4.9

How did CCNc1nc(NCc2ccccc2)nc(SCC(=O)Nc2ccccc2)n1 do in these assays?
NadD inh: 1.6; rCAG binder: -0.1; GRIN3A LBD mod: -16.9; FAS TE block: 13.8

What do the screens show for `O=C1NC(=S)S/C1=C\c1ccc(SCc2ccccc2)o1`?
NadD inh: 8.9; rCAG binder: 81.9*; GRIN3A LBD mod: -5.0; FAS TE block: 22.0; rCAG bind conf: 79.1*; DNA CAG counter: 43.4*

Results for C=CCn1c(COc2ccc(Cl)cc2)nnc1SCC(=O)c1ccc(-c2ccccc2)cc1 ?
rCAG binder: 8.3

How did Cc1ccc(S(=O)(=O)c2c(N)n(NC(=O)c3ccccc3C)c3nc4ccccc4nc23)cc1 do in these assays?
NadD inh: 19.9; rCAG binder: 35.5*; GRIN3A LBD mod: 11.2*; FAS TE block: 9.1; rCAG bind conf: 35.6*; DNA CAG counter: 13.3*

What do the screens show for `O=S(=O)(NCc1ccccc1)c1cc(Br)ccc1Br`?
rCAG binder: 3.2

Results for CCCCNC(=O)C[C@H]1C[C@@]2(C(=O)OC)C(=C[C@H](COCc3ccccc3)O[C@@H]2C)N(Cc2cccc3ccccc23)C1=O ?
rCAG binder: 9.2

How did O=C(O)c1oc2ccccc2c1CSc1ccc(Cl)cc1 do in these assays?
NadD inh: -7.3; rCAG binder: 39.9*; GRIN3A LBD mod: -0.8; FAS TE block: -0.8; rCAG bind conf: 23.0; DNA CAG counter: 3.8

How did COc1ccccc1-n1c(SCC(=O)Nc2ccc(Br)cc2)nc(O)cc1=O do in these assays?
NadD inh: 4.3; rCAG binder: 41.5*; GRIN3A LBD mod: -0.5; FAS TE block: -5.9; rCAG bind conf: 17.3; DNA CAG counter: 7.5*

Results for CCN1C(=O)/C(=C/c2ccc(OCc3ccc(C(=O)O)cc3)c(Cl)c2)NC1=S ?
NadD inh: 1.4; rCAG binder: 57.4*; GRIN3A LBD mod: -0.2; FAS TE block: -2.2; rCAG bind conf: 50.6*; DNA CAG counter: 15.8*

How did COc1ccc(Cl)cc1NC(=S)N(Cc1ccc(C(=O)O)cc1)Cc1ccc(OC)c(OC)c1 do in these assays?
NadD inh: -8.7; rCAG binder: 50.4*; GRIN3A LBD mod: 0.4; FAS TE block: 1.5; rCAG bind conf: 47.8*; DNA CAG counter: 15.3*
